An excerpt weighted towards active compounds, which were near 6.8% of everything screened.
MCF10A rereplic: inducers of DNA re-replication in MCF 10A breast cells; hit rate 2.9% among 350,000; Potency, µM (doses to about 46.1 µM), inactives show at the top dose activity, positive = re-replication, most hits filed as activators; MCF 10A DNA re-replication, Hoechst nuclear intensity, 48 h; note: % of control where 0% means no effect; nearly all actives have a fitted effect of over 50% in size
KB-V1 MDR tox: kills drug-selected multidrug resistant KB-V1 cells; AID 1347076; KB-V1 MDR cells viability, CellTiter-Glo, 72 h; Potency, µM (highest dose often 46.1 µM), hits mostly cytotoxic; hit rate 3.4% among 400,000; note: % is set by controls: 0 for no effect and ±100 for the full control effect; nearly all actives have a fitted effect of over 60% in size
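Following 72 h at 37 degrees C with compound, KB-V1 cell viability was read by CellTiter-Glo luminescence, medium being phenol-red-free DMEM plus 10% FBS; concentration-response parameters came from normalized, curve-fitted qHTS data.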
SW480 rereplic: DNA re-replication induction in SW480 cells | Potency, µM (top dose mostly 46.1 µM), inactives show at the top dose re-replication activation, most hits filed as activators | SW480 DNA re-replication, Hoechst DNA content imaging, 48 h | hit rate 1.8% among 340,000; note: % of control where 0% means no effect; nearly all actives have a fitted effect of over 55% in size
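SW480 cells exposed to compounds for 48 hr at 37 C, 5% CO2, then Hoechst-stained 40 min. Nuclear DNA content imaged by fluorescence scanning (405 nm excitation, 500-530 nm emission); re-replication scored as increased high-intensity nuclei.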
KB-3-1 cytotox: kills parental KB-3-1 adenocarcinoma cells; KB-3-1 viability, CellTiter-Glo ATP luminescence, 72 h; Potency, µM (top dose mostly 46.1 µM), actives largely listed as cytotoxic; hit rate 1.4% among 400,000; AID 1347075; note: % is set by controls: 0 for no effect and ±100 for the full control effect; nearly all actives have a fitted effect of over 60% in size
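Luminescent ATP read-out (CellTiter-Glo) measures survival of drug-naive KB-3-1 cells after 72 h compound exposure at 37 °C. Titration series was screened from lowest to highest concentration, with DMSO vehicle plates as background controls.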
TSG101-PTAP inh: blocks PTAP/TSG101 interaction to inhibit HIV-1 budding | Q99816 | Fluorescence polarization, FITC-PTAP peptide / Tsg101 binding | Potency, µM (titrated, usually from 115 µM), for inactives: at the highest dose activity change, negative = inhibition, actives largely listed as inhibitors | 340,000 tested, under 10 active | AID 493005; active = well fitted inhibition curve with a large enough effect in the main read-out, with a control signal flat, not every such curve was filed as active; inconclusive = small, poorly fitted or top-dose-only effect, or effect the other way, or a change in a side signal; inactive = no such curve, though single readings can be large or run the other way; note: % of control where 0% means no effect
Target sequence (Q99816 whole entry, looked up): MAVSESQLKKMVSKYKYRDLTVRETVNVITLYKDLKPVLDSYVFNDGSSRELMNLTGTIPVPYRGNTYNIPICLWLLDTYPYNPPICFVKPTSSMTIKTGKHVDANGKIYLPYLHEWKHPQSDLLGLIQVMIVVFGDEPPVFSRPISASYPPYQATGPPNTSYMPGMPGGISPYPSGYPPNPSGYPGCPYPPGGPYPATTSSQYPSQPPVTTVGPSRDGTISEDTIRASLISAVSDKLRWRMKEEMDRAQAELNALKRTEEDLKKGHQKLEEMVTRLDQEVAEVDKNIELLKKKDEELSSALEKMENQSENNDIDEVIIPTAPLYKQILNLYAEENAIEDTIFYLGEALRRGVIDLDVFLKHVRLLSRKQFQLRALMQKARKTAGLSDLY
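FP read-out: FITC-PTAP peptide, 50 nM final, binding Tsg101 binding domain, 10 uM final; 20 min, r.t.; 10 mM HEPES pH 7.5, 0.15 M NaCl, 0.01% Tween 20, 3 mM EDTA, 0.1 mM TCEP.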
PINK1 modulator: changes PINK1 expression | Potency, µM (titrated, usually from 76.6 µM), inactives show at the highest dose activation (PINK1 increase), most hits filed as activators | hit rate 0.2% among 410,000 | PINK1 immunofluorescence, high-content cytometry, 24 h; active = well fitted activation curve with a large enough effect; inconclusive = small, poorly fitted or top-dose-only effect; cell line not stated here; note: % of control where 0% means no effect; nearly all actives have a fitted effect of over 65% in size
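Decision-based qHTS: stable cells, 24 h exposure to five compound concentrations, CCCP as control. Fixed cells stained for PINK1 plus nuclear, mitochondrial and cell markers, cytometer read.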
* hit, by the source's call; i = inactive; ? = inconclusive; · = not tested or not shown; [ ] = remark or other dose. Unless noted, calls come from the whole dose curve; as a rule, active = well fitted curve in the direction sought with a large enough effect; inconclusive = small, poorly fitted or top-dose-only effect, or another doubt; inactive = no such curve, though single readings can be large; an effect the other way counts as inactive or inconclusive. Potency is the fitted concentration of half-maximal effect.

SMILES | MCF10A rereplic | KB-V1 MDR tox | SW480 rereplic | KB-3-1 cytotox | TSG101-PTAP inh | PINK1 modulator
CCOc1cc(C(=O)Nc2ccc(S(=O)(=O)Nc3cc(OC)nc(OC)n3)cc2)cc(OCC)c1OCC | · | i | · | i | · | 2%
Cc1ccc(C(=O)c2oc3ccccc3c2N)cc1 | 10µM* | i | ? | i | -1% | -2%
COCCCNc1ncnc2sc(C(=O)N3CCOCC3)c(C)c12 | · | · | · | · | · | 2%
CCc1noc(C)c1C(=O)Nc1nc(-c2ccc(OC)c(OC)c2)cs1 | 21% | 10µM* | ? | i | -5% | 11%
CCOC1=C2CN(S(=O)(=O)c3ccc(C)cc3)C(c3cccc(Cl)c3)CC2N(S(=O)(=O)c2ccc(Cl)cc2)C(c2ccccc2)C1 (centres undefined) | · | i | · | 5.2µM* | · | ·
COc1cc2ccccc2cc1C(=O)Nc1ccc2oc(-c3ccc(F)cc3)nc2c1 | · | i | · | i | · | 1%
Cc1cc(C)nc(N/N=C/c2cccc3ccccc23)n1 | -6% | 18µM* | 4% | i | -3% | 2%
Cc1ccc(OCCC(=O)OCC(=O)N2CCN(S(=O)(=O)c3ccc(Cl)cc3)CC2)cc1 | 4% | i | 18µM* | i | 0% | 1%
Cn1c(CNc2ccc(Cl)cc2)nc2ccccc21 | 2% | 21µM* | -5% | i | -3% | 4%
CCC1=Nc2cc(C(=O)O)ccc2Sc2ccccc21 | 2% | i | -3% | i | -1% | 2%
Cc1ccc(OCc2ccc(C(=O)N3CCOCC3)cc2)cc1C | -5% | 18µM* | -6% | i | 1% | 1%[38.3 µM]
COc1ccc(Cl)cc1-c1nc(N)nc(NC2CCCCC2)n1 | 0% | 18µM* | -4% | i | -1% | 7%
CCOc1ccc(C2Sc3ccccc3NC3=C2C(=O)OC3)cc1 (centres undefined) | -5% | i | ? | i | 0% | 0%
O=c1oc2cc(O)ccc2cc1-c1nc(-c2ccc(Cl)c(Cl)c2)cs1 | · | i | · | i | · | 9%
O=C(O)c1ccc(N=Nc2c(O)[nH]c3ccccc23)cc1 | 6% | ? | 23µM* | ? | -4% | 1%
COc1ccc(CN(C(=O)COc2ccccc2OC)C2CCS(=O)(=O)C2)cc1 (centres undefined) | · | i | · | i | · | -1%
Cc1ccc(NC(=O)Cc2ccc(Cl)cc2)cc1S(=O)(=O)N1CCCCCC1 | 12% | i | -30% | ? | 1% | ?
O=C(CN1C(=O)COc2ccc(S(=O)(=O)N3CCCC3)cc21)N1CCN(c2ccccc2)CC1 | · | i | · | i | · | 1%
CC(=O)N1CCc2c(sc3c2c(=O)n(-c2ccccc2)c(=O)n3Cc2cccc(C(F)(F)F)c2)C1 | · | i | · | ? | · | 0%
COCCCN1C(=O)c2[nH]nc(-c3cc(C)cc(C)c3O)c2C1c1ccc(O)c(OC)c1 (centres undefined) | 3% | 21µM* | ? | ? | -1% | 1%[38.3 µM]
COc1ccc(-n2c(SCC(=O)c3ccccc3)nc3c([nH]c4ccccc43)c2=O)cc1 | · | i | · | i | · | -5%
CC(C)(C)C1CCc2c(sc(NC(=O)c3cc(-c4ccc(F)cc4)on3)c2C#N)C1 (centres undefined) | · | i | · | i | · | 0%
Cc1ccc(OCCC(=O)OCC(=O)N2CCN(S(=O)(=O)c3ccc(C)cc3C)CC2)cc1 | 0% | i | -31% | i | -1% | -4%
CC1(c2ccc(OCC#N)cc2)C=C(c2ccc(OCC#N)cc2)n2nc(C(F)(F)F)nc2N1 (centres undefined) | 18µM* | ? | ? | ? | -7% | -4%
O=C(NNC(=S)Nc1ccccc1)c1cccc(Br)c1 | 20% | i | -2% | i | -1% | 3%[38.3 µM]
O=C(Cn1c(=O)n(-c2ccc(Cl)cc2)c(=O)c2sc3ccccc3c21)NC1CCCCC1 | · | i | · | i | · | 1%
COc1ccc2ccccc2c1/C=N\NC(=O)c1cccnc1 | 18µM* | i | 3.7µM* | i | -1% | 0%

Bioassay records (PubChem)
